# Data: PubChem BioAssay AID602429 (Sanford-Burnham Center for Chemical Genomics, 2012)
# Screen size: about 360,000 compounds; about 1,200 (0.33%) were called active. For the sample, actives were picked, then their nearest neighbours and some compounds at random. A number with no mark means an inactive call. No stated cut-off is given here; in the data, active means inhibition above about 37%; inactive means the rest.
# Target: Small ubiquitin-related modifier 1 (Homo sapiens) (UniProt P63165)
# Experiment: SUMO1 binding to interaction partners, disruption – biochemical, uHTS, primary screen (AID 602429)
# Conditions: SUMO1 binding to a labelled peptide, TR-FRET, 1 h; at 20 µM; stronger effect = higher value
# Small ubiquitin-related modifier 1 (Homo sapiens), sequence (P63165 whole entry, looked up): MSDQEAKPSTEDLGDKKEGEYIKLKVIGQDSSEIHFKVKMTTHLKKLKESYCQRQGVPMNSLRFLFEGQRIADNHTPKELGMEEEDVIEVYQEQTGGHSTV
row,Structure (SMILES),inhibition
1,Cc1nc([N+](=O)[O-])cn1CC(=O)Nc1ccc2c(c1)OCO2,-6.05%
2,CCCc1noc2c1/C(=N\O)CCC2,1.7%
3,O=c1ccc2c(-c3ccccc3S(=O)(=O)O)c3ccc(O)c(O)c3oc-2c1O,48.2% (active)
4,COc1ccc(OC)c(Nc2nc3ccccc3n3cnnc23)c1,47.2% (active)
5,CCCOC1CCCN(Cc2cn(C)nc2-c2ccccc2F)C1 (stereo not drawn),5.15%
6,COc1ccccc1C(CNC(=O)c1cccc(NS(=O)(=O)c2ccc(Br)cc2)c1)N(C)C (stereo not drawn),-3.01%
7,CCCCn1c(SCc2ncc(-c3ccccc3)o2)nc2cc(S(N)(=O)=O)ccc21,0.0839%
8,CCn1ncc(Br)c1C(=O)Nc1cc(C)ccc1F,1.78%
9,COc1ccc(-c2nnc(-c3ccc4ccccc4c3)o2)cc1,51.9% (active)
10,O=[N+]([O-])c1c(NCCO)cc(Sc2nc3ccccc3s2)c2nonc12,48.4% (active)
11,CCCCNC(=O)Nc1c(C)cc(SC#N)cc1C,-6.49%
12,CN(C(=O)CC1C(=O)NCCN1Cc1ccc(F)cc1Cl)C1CCCCC1 (stereo not drawn),-1.34%
13,CC1CCN(C(=O)COC(=O)c2cc(=O)[nH]c3ccccc23)CC1,-34.7%
14,Oc1ccc(N=Cc2sc3ccccc3c2Cl)cc1,43.8% (active)
15,COC(=O)CNC(=O)c1ccc(OC2CCN(C(=O)C3CC3)CC2)cc1,-0.596%
16,COCCNC(=O)Nc1ccc2nc(-c3ccco3)c(-c3ccco3)nc2c1,64.2% (active)
17,CC(=O)N1c2ccc(S(=O)(=O)N3CCCC(C(=O)Nc4cccc(F)c4)C3)cc2CC1C (stereo not drawn),1.06%
18,COc1ccccc1NC(=O)c1cc(Cl)nnc1Cl,-6.09%
19,COc1ccc(NC(=O)Cn2c(-c3ccc(OC)cc3)cn(-c3ccc(C)cc3)c2=O)cc1,5.25%
20,CC(=O)Nc1ccc(S(=O)(=O)N2CCC(C(=O)N[C@@H](Cc3ccccc3)C(=O)O)CC2)cc1,0.0701%
21,O=C(O)C(c1ccccc1)N1C(=O)/C(=C\c2ccc(-c3cccc(Cl)c3)o2)SC1=S (stereo not drawn),75.9% (active)
22,O=S(=O)(NCCSc1ccccn1)c1ccc(Cl)cc1,-0.907%
23,N#CC1(NC(=O)COC(=O)CSc2ccc(F)cc2)CCCCC1,1.24%
24,Cc1ccc(SC(CC(=O)c2ccc(C(C)(C)C)cc2)C(=O)O)cc1 (stereo not drawn),1.42%
25,O=C(Cc1ccsc1)N1CCN(S(=O)(=O)c2cc(C(F)(F)F)cc(C(F)(F)F)c2)CC1,32.3%
26,COCCNC(=O)c1ccc2nc(Cc3ccc(OC)c(OC)c3)oc2c1,0.593%
27,O=C(COC(=O)c1cc(=O)[nH]c2ccccc12)Nc1nc(-c2cccc(Br)c2)cs1,2.92%

row,Structure (SMILES),inhibition
1,C=CC1=C(C(=O)O)N2C(=O)[C@@H](NC(=O)/C(=N/OCC(=O)O)c3csc(N)n3)[C@H]2SC1,121% (active)
2,O=C(COC(=O)c1cccc(Cl)c1)Nc1ccc2[nH]c(=O)[nH]c2c1,3.54%
3,COc1cc(CCN=Cc2ccccc2O)c([N+](=O)[O-])cc1OC,-13%
4,COc1ccc(-c2nnc(SC(=O)N3c4ccccc4Sc4ccccc43)o2)cc1,-3.37%
5,CC(C)c1nc(SCC(=O)NC(=O)NC(C)(C)C)n[nH]1,1.88%
6,CCOC(=O)C1=C(C)NC(C)=C(C(=O)OCC)C1C1=COCCO1,-7.71%
7,O=C(COc1coc(CN2CCN(c3ccccc3F)CC2)cc1=O)N1CCc2ccccc21,47.1% (active)
8,CCC(CC)c1nnc(NC(=O)C2CCN(C(=O)c3ccco3)CC2)s1,0.246%
9,COc1cc(Nc2nc3ccc(Cl)cc3n3cnnc23)cc(OC)c1OC,-1.84%
10,COCCNC(=S)Nc1cc(S(=O)(=O)N2CCOCC2)ccc1N1CCCCC1,1.91%
11,CCOc1ccc(NC(=O)c2ccc(NC(=O)CN3C(=O)C(=O)N(CC(C)C)C3=O)cc2)cc1,6.4%
12,COc1ccc(NC(=O)CCC(=O)Nc2nnc(C3CCCCC3)s2)cc1,44% (active)
13,Clc1ccc(C2=CSC3=Nc4cccc5cccc(c45)N23)cc1,55.4% (active)
14,O=C(NNC(=S)NC(=O)c1cn(-c2ccccc2)nc1-c1ccccc1)c1ccncc1,7.64%
15,COCOCCn1cc(CN2CCS(=O)(=O)N(Cc3ccc(-c4ccccc4)cc3)C(CC(C)C)C2=O)nn1 (stereo not drawn),3.98%
16,O=c1[nH]c2ccccc2s1,0.972%
17,CCN1CCCC1CNC(=O)c1ccc2c(c1)NC(=O)/C(=C\c1ccccc1F)S2 (stereo not drawn),-60.4%
18,O=S1(=O)CCO[C@H]2Cc3ccccc3[C@H]2N1Cc1ccccc1,-0.696%
19,O=C(CSc1cccc[n+]1[O-])NCCCc1ccccc1,-1.78%
20,COc1ccc(OC)c(NC(=S)N2CCc3ccccc3C2)c1,0.375%
21,COc1ccc(Cc2cc(-c3ccc(F)cc3)n[nH]c2=O)cc1,-0.22%
22,O=C(NCc1ccccc1)C(c1ccc(F)cc1)N1CCN(C(=O)C2CCCO2)CC1 (stereo not drawn),-1.69%
23,COc1ccc(C(=O)NCc2ccccc2C)cc1S(=O)(=O)NC1CCCC1,0.24%
24,CC(=O)c1c(OCC(=O)N(C)C2CCCCC2)ccc2c(C)cc(=O)oc12,0.393%
25,O=C(COc1ccc(Cl)cc1)Nc1ccc2oc(=O)ccc2c1,4.58%
26,CCOc1ccc(N(CC(=O)NCC2CCCO2)S(=O)(=O)c2ccc(C)cc2)cc1 (stereo not drawn),6.75%
